# Screening results (PubChem BioAssay)
# eIF4E-4G inh – eIF4E/eIF4G interaction inhibition in translation initiation; inhibition, % at 21.7 µM; 220,000 compounds, 0.37% hits; TR-FRET eIF4E-eIF4GI(517-606) binding, 2 h; AID 782; P63073+Q04637;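 active means inhibition above about 30%, limit read from the data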;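 further: 0% = full FRET control wells and 100% = background wells lacking eIF4GI fragment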
# MLLE-PAM2 inh – inhibitors of microRNA-mediated deadenylation, human PABP1 MLLE binding; AID 588489; GST-MLLE / FITC-PAM2 fluorescence polarization; 360,000 compounds, 0.36% hits; inhibition, % at 20 µM; in the data active means inhibition above about 35%, passing the limit was not always enough;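 further: plate controls were DMSO wells with GST-MLLE for no effect and wells lacking GST-MLLE protein for full effect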
# eIF4H FP inh – inhibitors of RNA binding by human eIF4H; inhibition, % at 35 µM; 290,000 compounds, 0.94% hits; eIF4H fluorescence polarization binding assay; Q15056;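 further: calls also rest on retests at 20 µM and on dose response follow-up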
# PERK inhibitor – blocks human PERK kinase | inhibition, % at 5.6 µM | AID 1416 | Q9NZJ5 | 220,000 compounds, 0.17% hits | CHO PERK-DD fusion, SEAP luminescence translation reporter;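 active means inhibition above the mean inhibition of all tested compounds plus 3 SD, set separately per screening campaign, cut at about 2.9% in these data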;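 further: PERK kinase domain activated by AP20187 dimerizer at 100 nM; 0% = DMSO with dimerizer and 100% = rapamycin at 8.4 µM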
# PABP FP inh – PABP-poly(A) binding inhibition; 290,000 compounds, 1% hits; P11940; inhibition, % at 35 µM; AID 2014; PABP-poly(A) RNA binding, fluorescence polarization;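 further: calls also rest on retests at 20 µM and on dose response follow-up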
# An asterisk follows results filed as active; ? = inconclusive; . = not tested or not shown; + = active, no number; ! = not active in a repeat. An excerpt weighted towards active compounds, which were near 1.6% of everything screened. Unless noted, how the calls were made is not given here.
SMILES,eIF4E-4G inh,MLLE-PAM2 inh,eIF4H FP inh,PERK inhibitor,PABP FP inh
CCNC(=S)N/N=C/c1cn(Cc2ccc(F)cc2)c2ccccc12,2,8,82*,-1,8.9*
CCO/C=C1\C(=O)N(CC)c2ccccc21,3,16,+,0,70*
CC(=O)N1CC(C)Sc2ccc(S(=O)(=O)NCc3ccc(F)cc3)cc21 (stereo not drawn),.,8,0,.,-6
Cc1cc2cc(CNC(=O)Cc3cccs3)ccc2n1C,-20,39*,40,.,32
Cc1ccc(S(=O)(=O)/C(C#N)=C/c2c(N3CC(C)OC(C)C3)nc3c(C)cccn3c2=O)cc1 (stereo not drawn),-21,1,46*,-2,52*
Cc1sc2ncnc(SCc3ccc(C(=O)O)cc3)c2c1C,3,16,-5,0,4
CCCCOc1cc(C(=O)NCCN(CC)CC)c2ccccc2n1,74*!,-8,-4,-1,-14
N#CC1=C2SCN(c3ccc(F)cc3)CN2C(=O)CC1c1cccc(F)c1 (stereo not drawn),3,-37,43*,1,57
CCOC(=O)C1=C(O)/C(=C/c2ccccn2)SC1=Nc1ccc(Cl)cc1,7,-4,+,0,110
CCn1c(N2CCN(C(=S)NC)CC2)nc2ccccc21,4,-129,7,1,31
CCCCn1c(N)c(NCc2ccccc2)c(=O)[nH]c1=O,1,18,0,0,1
CCCCCn1c(N)c(-c2nc3ccccc3o2)c2c([N+](=O)[O-])nn(CC)c(=O)c21,7,-1,38,0,-5
COc1cc(/C=C(\C#N)c2nc3ccccc3[nH]2)cc(OC)c1O,30*,-131,?,0,?
CSc1cccc(NS(=O)(=O)c2ccc(F)cc2)c1,4,-1,-8,0,2
COc1cc(N(CCCn2cnc3c(SC)ncnc32)CCCn2cnc3c(SC)ncnc32)cc(OC)c1OC,.,2,.,.,.
N#CCCN(Cc1cccnc1)C(=S)NC(=O)c1ccco1,-3,14,7,0,67*
CCCCNC(=S)N(C)/N=C/c1c(C)[nH]c2ccccc12,5,-165,50*,0,-4
CC(C)Sc1nc2ccccc2c(=O)[nH]1,-12,2,-1,-1,1
O=C(N/N=C/c1cccc(F)c1)c1cc(-c2ccco2)nc2ccccc12,20,-18,84*,0,54*
CSc1cc(-c2ccco2)oc1C(=O)c1ccco1,.,-20,.,.,.
Cn1cnnc1SCC(=O)Nc1sc2c(c1C(N)=O)CCC2,19,3,76*,1,50*
Oc1ccc(N=Cc2ccc(O)c(O)c2)cc1,19,4,106*,-1,56*
CCCc1cc(=O)oc2c(CNc3ccc(OCC)cc3)c(O)ccc12,.,-37,76,.,39*
CCC(=O)NCCn1c(C)cc2ccccc21,2,22,106*,2,75*
Cc1ccoc1C(=O)NCc1occc1C(=O)O,2,19,74*,0,48
SMILES,eIF4E-4G inh,MLLE-PAM2 inh,eIF4H FP inh,PERK inhibitor,PABP FP inh
CN(C)c1ccc(/C=N/N(CCC(=O)NC(C)(C)C)C2=NS(=O)(=O)c3ccccc32)cc1,.,-43,7,.,8
CCOC(=O)c1sc(=S)n(C)c1NC(=O)c1ccccc1Cl,-1,43*,1,0,5
Cc1cc(SCNC(=O)c2ccccc2)nc(C(C)C)n1,1,41*,-7,0,-6
Cc1cccc(OCc2ccc(C(=O)N3CCOCC3)o2)c1,.,7,7,.,5
CCOc1ccccc1/C=C/c1onc(C)c1S(=O)(=O)N1CCC(C(=O)NC)CC1,.,-11,-1,.,-7
Cc1ccccc1-n1c(SC/C(O)=C(\C#N)c2nc3ccccc3[nH]2)nnc1-c1ccncc1,-2,-41,31,0,32
N#Cc1c2n(c(=S)n(-c3ccccc3[N+](=O)[O-])c1=O)CCCCC2,-1,51*,6,0,11
CSc1nsc(/C=C/Nc2ccc(Cl)cc2)c1C#N,2,-34,-6,0,-3
Cc1ccccc1-n1nc(C(=O)O)cc1-c1ccccc1,.,3,-5,3.1*,-14
COc1ccc(O)c(/C=N/c2sc(C)c(C)c2C#N)c1,0,2,37,1,58*
COCCNC(=S)N(CCc1c(C)[nH]c2ccc(F)cc12)Cc1cccnc1,.,-136,-4,.,2
O=C(COC(=O)c1cccc(S(=O)(=O)N2CCc3ccccc3C2)c1)NCc1ccco1,-24,-20,87*,0,6.7*
COc1ccc(-c2cc(C(=O)N3CCN(c4ccccc4)CC3)c3ccccc3n2)cc1,2,11,57*,0,+
COc1ccc(CN(C)C(=O)[C@H]2O[C@@H](n3ccc(=O)[nH]c3=O)[C@H](O)[C@@H]2O)cc1OC,.,0,.,.,.
Cc1nc(S/C(=C\c2ccc(-c3ccc(C(=O)O)c(Cl)c3)o2)C(=O)O)n[nH]1,10,-78,75*,0,55*
COCCN(C(=O)c1cccc(OC)c1)c1nnc(-c2ccncc2)s1,12,1,-4,0,11
Cc1ccccc1C(=O)NC1CCN(C(=O)Nc2ccc(F)cc2)CC1,.,6,-6,.,6
O=C(COC(=O)/C=C/c1ccco1)Nc1ncc(C(F)(F)F)cc1Cl,12,1,88*,0,+
C=CCOC(=O)C1=C(C)OC(N)=C(C#N)C1c1ccc2c(c1)OCO2 (stereo not drawn),0,11,0,1,-1
CCOC(=O)Cc1csc(NC(=O)c2sc3nc4cc(C)ccc4cc3c2N)n1,4,23,?,1,+
CCn1c(C)c(C(C)=O)c(N2CCCCC2)nc1=S,0,21,2,1,4
Cc1cc(Nc2ccccc2C(=O)O)nc2nc3ccccc3c(=O)n12,13,9,-4,0,3
Cc1cc(C)c(NC(=O)NC(=O)C(Cl)(Cl)Cl)c(C)c1,4,-12,2,3.5*,13
Cc1cccc2c1CCCC2=O,.,0,.,.,.
Clc1ccc(CN2CC[C@H]3C=CCc4cccc(c43)C2)cc1,.,7,.,.,.
